# Records with an inconclusive call do not appear. Calls of active or inactive are those of the source. Rule for the calls: active = hit-call score of the fitted dose curve at least 0.9, where 1 is the maximum; inconclusive = response in the unintended direction; inactive = score below 0.9.
# Test system: rainbow trout Peroxisome Proliferator-activated Receptor alpha (PPARa), gene 110490141
# Experiment: ATG_rtPPARa_EcoTox2: Attagene TRANS-FACTORIAL EcoTox-2 HepG2 Assay for rainbow trout Peroxisome Proliferator-activated Receptor alpha (PPARa)
# Procedure: ATG_EcoTox2 is a cell-based, multiplexed assay created by modifying the existing Attagene TRANS-FACTORIAL system to include a panel of nuclear receptors from some or all the following species: human (Homo sapiens), african clawed frog (Xenopus laevis), rainbow trout (Oncorhynchus mykiss), japanese medaka (Oryzias latipes), and zebrafish (Danio rerio). The ECOTOX2-FACTORIAL format uses HepG2, a human liver cell line, with measurements taken at 24 hours after chemical dosing in a 24-well plate. ATG_rtPPARa_EcoTox2 is one of 29 assay components calculated in the ATG_EcoTox2 assay. It is designed to make measurements of mRNA induction, a form of inducible reporter, as detected with fluorescence intensity signals by Reverse transcription polymerase chain reaction (RT-PCR) and Capillary electrophoresis technology.The assay endpoint ATG_frPPARa_EcoTox2 was analyzed in the positive analysis fitting direction relative to DMSO as the negative control and baseline of activity. Using a type of inducible reporter, measures of mRNA for gain-of-signal activity can be used to understand the reporter gene at the transcription factor-level as they relate to the gene PPARa. Furthermore, this assay endpoint can be referred to as a primary readout, because this assay has produced multiple assay endpoints where this one serves a reporter gene function. […]
row,Compound,AC50
1,O=S(=O)(O)C(F)(F)C(F)(F)C(F)(F)C(F)(F)C(F)(F)C(F)(F)F,30.6 µM (active)
2,O=C(O)C(F)(F)C(F)(F)C(F)(F)C(F)(F)C(F)(F)C(F)(F)C(F)(F)F,54.2 µM (active)
